Results: PubChem BioAssay AID504652 (National Center for Advancing Translational Sciences (NCATS), 2011)
The campaign covered roughly 360,000 compounds. About 11,000 (3.1%) were called active. Only a selection was taken, and actives are over-represented in it overall. Values without a mark were called inactive. Rule as the data show it: active = activity change below about -30%; inactive = the rest.

target: D(1A) dopamine receptor (Homo sapiens) (UniProt P21728); test: Antagonist of Human D 1 Dopamine Receptor: qHTS; conditions: HEK293 TREx D1 cells, calcium flux, dopamine EC80; at 10 µM; stronger effect = lower value
From the text: Dopamine receptors (DARs) are involved in the etiology and/or therapy of a number of neuropsychiatric and endocrine disorders. For instance, all receptor-based antiparkinsonian drugs work via stimulating the […] DAR subtype whereas all FDA-approved antipsychotic agents are antagonists of this receptor. […] There are three different types of allosteric modulators that we are seeking, two of which will stimulate or augment receptor signaling, allosteric agonists and potentiators, while the third, allosteric antagonists, will attenuate receptor signaling. The present primary screening assay measures compound antagonism after an EC80 addition of dopamine by tracking calcium flux in a […], inducible Hek293 Trex D1 cell line. NIH Chemical Genomics Center [NCGC] NIH Molecular Libraries Probe Centers Network [MLPCN] MLPCN Grant: NS064831-01 Assay Submitter (PI): David Sibley
Freshly passaged cells are plated in 1536 well black, clear bottom plates at a density of 4000 cells/well in 3 ul of complete media containing 1x tetracycline inducer. After an overnight incubation at 30 C in 5% CO2, cells are loaded with 2 ul of the no wash Calcium Assay Kit (ABD Bioquest) and incubated at room temperature for 30 to 90 minutes. Agonist read: A 10 cycle (1 second/cycle) baseline measurement is taken and then the FDSS online 1536 pintool delivers 23 nl of compound library (as well as dopamine controls) to the plate. The plate is measured for kinetically at 1 cycle/sec for 180 seconds. Following the 180 second read, 1 ul of an EC80 (negative modulation assay) is delivered by an onboard pipette head. Measurements are taken kinetically for an additional 180 seconds.
% is scaled to controls: 0 for no effect and ±100 for the full control effect.

D(1A) dopamine receptor (Homo sapiens), sequence (P21728 whole entry, looked up): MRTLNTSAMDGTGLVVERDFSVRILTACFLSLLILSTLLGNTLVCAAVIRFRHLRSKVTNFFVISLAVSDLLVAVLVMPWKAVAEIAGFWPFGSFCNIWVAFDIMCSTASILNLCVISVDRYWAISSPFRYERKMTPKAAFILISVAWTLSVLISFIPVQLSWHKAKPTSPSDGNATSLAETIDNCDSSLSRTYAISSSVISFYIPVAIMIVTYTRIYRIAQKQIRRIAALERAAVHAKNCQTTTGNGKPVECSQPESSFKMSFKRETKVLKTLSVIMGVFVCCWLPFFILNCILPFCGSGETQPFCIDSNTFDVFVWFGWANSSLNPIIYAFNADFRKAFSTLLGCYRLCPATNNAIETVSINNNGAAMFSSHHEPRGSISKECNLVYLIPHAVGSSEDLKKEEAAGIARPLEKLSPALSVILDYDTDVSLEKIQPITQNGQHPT

| Compound | activity change, negative = inhibition |
| --- | --- |
| CNC(=O)N(C)c1nnc(C(C)(C)C)s1 | 9.77% |
| Cc1cc(OCc2cc(C(=O)O)oc2C)c2c3c(c(=O)oc2c1)CCCC3 | 63% |
| CC(C)(C)[C@]1(O)C[C@@H]2OC(=O)C[C@@]23C(=O)O[C@@H]2OC(=O)[C@H](O)[C@]213 | 0.221% |
| CN(C)CC1CCCCC1=O (stereo not given) | 9.1% |
| CCOCCc1c(O)[nH]c(=S)[nH]c1=O | -33.1% (active) |
| CCN1C(=O)C(=Cc2c(C)n(CC(=O)NCC3CCCO3)c3ccccc23)C(=O)N(CC)C1=S (stereo not given) | -0.95% |
| CC1=CC(=Cc2sc3ccccc3[n+]2C)C=C(C)O1 | -35.2% (active) |
| COC(=O)C1=C(c2ccc(C(C)=O)cc2)C[C@@H]2CC[C@H]1N2C(=O)NCCNC(C)=O | 24% |
| C[C@]12CC[C@H](O)C[C@H]1CC[C@@H]1C2CC[C@]2(C)[C@@H](C3=CC(=O)OC3)[C@@H](O)C[C@]12O (stereo not given in full) | -17.2% |
| O=C(NC(=S)N1C[C@H]2C[C@H](C1)c1cccc(=O)n1C2)c1ccc(F)cc1 | -0.512% |
| Cn1c(O)c(C=Nc2ccc3c(c2)CCC3)c(=O)n(C)c1=O | -5.53% |
| Cc1cc(C(=O)OCC(=O)Nc2c(F)cccc2F)c(C)n1C1CC1 | 2.31% |
| Cn1cc(/C=C/c2nc3ccccc3c(=O)n2-c2ccccc2)c2ccccc21 | 11% |
| O=C(CCN1CCCCC1)NCC(=O)Nc1ccc(Br)cc1C(=O)c1ccccc1 | -20.3% |
| Cc1ccc(Cn2c(C)c3cnn(CC(=O)N4CCC5(CC4)OCCO5)c(=O)c3c2C)cc1 | -49.4% (active) |
| COc1ccc(CNCCc2c[nH]c3ccccc23)cc1OC | -8.11% |
| CC(C)c1ccc(OCC(=O)N2CCCN(C)CC2)cc1 | -12.3% |
| CC(C)CN1CCN(Cc2ccccc2C(F)(F)F)CC1CCO (stereo not given) | 0.591% |
| OC(Cn1c2ccccc2c2ccccc21)C[n+]1ccccc1 (stereo not given) | 13.9% |
| NCCc1ccc(S(=O)(=O)F)cc1 | -35.8% (active) |
| C/C(CCc1c[nH]c2ccccc12)=N\O | 1.61% |
| O=C(Nc1ccc(Cl)cc1C(=O)c1ccccc1)c1cc(Cl)cc(Cl)c1 | 23.8% |
| CCc1ccc(OCC(=O)N2CCN(CC(=O)Nc3ccccc3Cl)CC2)cc1 | -5.54% |
| COC(=O)C1=C(c2ccc(F)cc2F)C[C@@H]2CC[C@H]1N2C(=O)NC1CC1 | 25.8% |

| Compound | activity change, negative = inhibition |
| --- | --- |
| COC(=O)C1=C(c2ccc(F)cc2OCc2ccccc2)C[C@@H]2CC[C@H]1N2C(=O)NCc1ccc(Cl)cc1 | 12.1% |
| CC(C)c1ccc(OCC(=O)N2CCN(C)CC2)c(Br)c1 | -34.7% (active) |
| CSc1nc2ccc(C)cc2c(=O)n1-c1cccnc1 | 7.08% |
| Cn1cc(C(=O)OCC(=O)N2CCCC2)c2ccccc21 | -0.659% |
| COc1ccc(-c2nc(CS(=O)CC(=O)N3CCC4(CC3)OCCO4)c(C)o2)cc1 (stereo not given) | -3.25% |
| Cc1ccccc1NC(=O)COC(=O)c1cc(C)n(C2CC2)c1C | 2.42% |
| CC(C)c1ccc(-n2c(O)c(/C=N/N3CCOCC3)c(=O)[nH]c2=S)cc1 | 21.3% |
| CN1CCN(C(=O)COc2ccc(C(C)(C)C)cc2Br)CC1 | -15.7% |
| NCC(O)c1ccc(O)cc1 (stereo not given) | -66.9% (active) |
| COc1ccccc1N=Nc1c(O)[nH]c(=S)[nH]c1=O | -9.34% |
| c1cncc(CNCCc2c[nH]c3ccccc23)c1 | -33.9% (active) |
| CN1CCc2cc3c(cc2[C@H]1[C@@H]1OC(=O)c2c1ccc1c2OCO1)OCO3 | -19.5% |
| O=C(CN1CCCCC1)Nc1ccc(Br)cc1C(=O)c1ccccc1Cl | -26.5% |
| Cc1ccc(-c2cc(C(=O)N3CCC4(CC3)OCCO4)no2)cc1 | -7.04% |
| CNC(=O)O/N=C(\N)Cc1csc2ccccc12 | -21.2% |
| COc1c(O)ccc2c1-c1c3c(cc4c1C(C2)N(C)CC4)OCO3 (stereo not given) | -68% (active) |
| CCc1nc2ccccc2c(=O)n1-c1cccc(OC)c1 | 2.19% |
| Cc1ccc(-n2c(/C=C/c3cccc(C(F)(F)F)c3)nc3ccccc3c2=O)cc1 | 11.5% |
| Cn1c(O)c(C(=Nc2ccc(F)cc2)c2ccccc2)c(=O)n(C)c1=O | -33.5% (active) |
| COc1ccccc1N=C1SCCCN1C | -10.1% |
| O=C(COC(=O)c1ccccc1)Nc1ccc(Cl)cc1C(=O)c1ccccc1 | -31.5% (active) |
| O=C(CCCn1c(=O)[nH]c2cc(Cl)ccc2c1=O)N1CCC2(CC1)OCCO2 | -7.09% |
| CC(C)Oc1cccc(C(=O)C2CCCN(C3CCOCC3)C2)c1 (stereo not given) | -26.6% |
| O=c1[nH]c(=S)n(C2CC2)c(O)c1/C=N/N1CCOCC1 | -3.33% |

| Compound | activity change, negative = inhibition |
| --- | --- |
| Cc1ccc(C(C)C)c(OCC(=O)N2CCN(CC(=O)N3CCOCC3)CC2)c1 | 1.15% |
| COC(=O)C1=C(c2cccc(OCc3ccccc3)c2)C[C@@H]2CC[C@H]1N2C(=O)NCc1ccc(Br)cc1 | -2.72% |
| COc1ccc(C2NCc3ccc4c(c3-n3cccc32)OCO4)cc1OC (stereo not given) | -8.31% |
| COC(=O)C1=C(c2ccc3ccccc3c2)C[C@@H]2CC[C@H]1N2C(=O)NCCO | -40.5% (active) |
| COC(=O)C1=C(c2ccc(-c3ccccc3)c(F)c2)C[C@@H]2CC[C@H]1N2C(=O)NCc1ccc(F)cc1 | -0.711% |
| Cc1ccc(NC(=O)N(Cc2ccc3c(c2)OCO3)C2CCN(Cc3ccccc3)CC2)cc1F | 2.05% |
| CN(c1ccccc1)c1ccc([N+](=O)[O-])c2nonc12 | 0.138% |
| CCN1CCN(c2ccc([N+](=O)[O-])cc2C#N)CC1 | 1.99% |
| C=CCn1c(O)c(/C=N/N2CCOCC2)c(=O)[nH]c1=S | 6.62% |
| CC(C)n1c(=O)c(C=Nc2ccc(Br)cc2)c(O)n(Cc2ccco2)c1=O | 14% |
| O=C(CCNS(=O)(=O)c1ccccc1)Nc1ccc(Cl)cc1C(=O)c1ccccc1 | -6.99% |
| CCOP(=O)(OCC)C(NC(=O)NC)C(N)=O (stereo not given) | 4.22% |
| Cc1cccc(-n2c(O)c(/C=N/N3CCOCC3)c(=O)[nH]c2=S)c1 | -42.1% (active) |
| Cc1nn(-c2ccccc2)c(C)c1NC(=O)COC(=O)Cc1ccccc1 | -0.424% |
| CN1CCN(C(=S)SCC(=O)Nc2ccc(Cl)cc2C(=O)c2ccccc2)CC1 | -39.4% (active) |
| CC(C)c1c(CN(C)C(C)Cc2ccccc2)n(C)n(-c2ccccc2)c1=O (stereo not given) | -2.93% |
| COC(=O)C1=C(c2ccc(Cl)c(C(F)(F)F)c2)C[C@@H]2CC[C@H]1N2C(=O)NC(C)C | -3.99% |
| CC(Cc1ccccc1)NCCC(c1ccccc1)c1ccccc1 (stereo not given) | 15.9% |
| CC(=NC1CCN(Cc2ccccc2)CC1)c1c(O)n(C)c(=O)n(C)c1=O | -0.272% |
| COC(=O)C1=C(c2ccccc2OCc2ccccc2)C[C@@H]2CC[C@H]1N2C(=O)NCc1ccc(OC)cc1 | -30.4% (active) |
| COC(=O)C1=C(c2cccc(OCc3ccccc3)c2)C[C@@H]2CC[C@H]1N2C(=O)NNCc1ccccc1 | -14.3% |
| COC(=O)C1=C(c2ccc(F)cc2OCc2ccccc2)C[C@@H]2CC[C@H]1N2C(=O)NCc1ccc(C(C)(C)C)cc1 | -11.5% |
